Source: PubChem
DAGLB inh: blocks human DAGLB lipase activity; Q8NCG7; HEK293T DAGLB membrane lysate, EnzChek fluorogenic substrate; inhibition, % at 5.17 µM; actives 0.059% (n = 340,000); in the data active = inhibition above about 34%;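 also: 0% = enzyme with vehicle and 100% = wells lacking enzyme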
Target sequence (Q8NCG7 whole entry, looked up): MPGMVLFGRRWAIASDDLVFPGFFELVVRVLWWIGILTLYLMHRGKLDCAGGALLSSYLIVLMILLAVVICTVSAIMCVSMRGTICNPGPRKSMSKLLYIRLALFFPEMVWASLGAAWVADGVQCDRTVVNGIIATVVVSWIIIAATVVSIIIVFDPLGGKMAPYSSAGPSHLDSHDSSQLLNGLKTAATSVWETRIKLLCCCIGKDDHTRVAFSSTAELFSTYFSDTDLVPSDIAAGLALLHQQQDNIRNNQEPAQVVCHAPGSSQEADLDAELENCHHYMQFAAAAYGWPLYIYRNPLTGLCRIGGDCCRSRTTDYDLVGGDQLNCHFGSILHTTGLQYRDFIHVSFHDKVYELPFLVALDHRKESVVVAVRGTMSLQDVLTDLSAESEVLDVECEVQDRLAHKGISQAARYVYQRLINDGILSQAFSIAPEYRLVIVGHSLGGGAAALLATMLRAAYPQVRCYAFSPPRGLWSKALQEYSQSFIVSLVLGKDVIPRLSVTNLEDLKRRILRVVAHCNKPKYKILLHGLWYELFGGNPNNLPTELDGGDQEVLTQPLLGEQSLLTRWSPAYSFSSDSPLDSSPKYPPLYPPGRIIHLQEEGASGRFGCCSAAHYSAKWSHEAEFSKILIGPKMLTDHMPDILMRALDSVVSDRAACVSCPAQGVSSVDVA
PLCb3 inh: inhibitors of human phospholipase C beta3; inhibition, % at 12.2 µM; AID 720704; actives 0.18% (n = 370,000); Q01970; Purified PLC-beta3, fluorogenic substrate, fluorescence; in the data active = inhibition above about 11%;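 also: 0% = median of compound wells on plate and 100% = full blocker control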
PLCg1 inh: blocks human PLC-gamma1 enzyme activity. P19174. purified PLC-gamma1, fluorogenic substrate, fluorescence. inhibition, % at 12.2 µM. actives 0.84% (n = 370,000); in the data active = inhibition above about 9.5%
HGIII-sPLA2 inh: Blocks human group III sPLA2 activity. Q9NZ20. QFRET BODIPY PC-A2 liposome hydrolysis, fluorescence. inhibition, % at 12.2 µM. actives 0.56% (n = 370,000);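 active = inhibition above mean plus 3 SD of compounds lying within the high and low control bounds, cut at about 19% in these data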;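 also: 0% = median of test compound wells and 100% = no enzyme DMSO wells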
hGIII sPLA2 conf: human GIII-sPLA2 inhibition, confirmation. shares compounds with HGIII-sPLA2 inh. recombinant hGIII-sPLA2, BODIPY PC-A2 QFRET fluorescence. inhibition, % at 12.2 µM. actives 34% (n = 2,000);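 active = mean inhibition across triplicates above the hit cutoff set in the earlier primary screen, cut at about 19% in these data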;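 also: 0% = enzyme with DMSO and 100% = DMSO wells lacking enzyme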
535nm interf: optically interferes with 535nm fluorescence in sPLA2 counter-screen | inhibition, % at 12.2 µM | BODIPY FL product fluorescence interference, QFRET | shares compounds with HGIII-sPLA2 inh | actives 8.5% (n = 2,000);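 active = average inhibition above the solvent-only control mean plus 3 SD, cut at about 6% in these data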;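 also: 0% = DMSO with substrate plus product and 100% = DMSO with substrate alone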
535nm interf DR: counter-screen for HGIII-sPLA2 inhibitors: 535nm fluorescence interference, dose response; shares compounds with HGIII-sPLA2 inh; 240 tested, under 10 active; IC50, µM; BODIPY FL product fluorescence interference, cell-free;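 active = IC50 at or below 10 µM; inactive = IC50 above 10 µM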
Numbers without * were called inactive; i = inactive; nt = not tested or not shown. Most compounds without a hit are left out; they make up all but 1.5% or so of the library.

SMILES	DAGLB inh	PLCb3 inh	PLCg1 inh	HGIII-sPLA2 inh	hGIII sPLA2 conf	535nm interf	others
O=C(N1CCOCC1)C12CC3CC(C1)CC(n1cnc(Cl)n1)(C3)C2	-3.3	-3.9	-1.3	20.6*	0.8	-2.5
Cc1onc(C(=O)N2CCN(C(c3ccc(F)cc3)c3ccc(F)cc3)CC2)c1[N+](=O)[O-]	nt	4.9	4.0	-40.8	nt	nt
COC(=O)C12C=C3CC(c4ccc(C)s4)=C3C(=O)N1Cc1[nH]c3ccccc3c1C2 (stereo not drawn)	nt	-72.2	-53.6	-3.7	nt	nt
Cc1cc(SCC(=O)NN=C2CCN(C(C)C)CC2)c(C)cc1Br	-3.6	-3.8	-3.0	22.2*	3.7	-16.1
CCn1c(/C=C/c2c(C)n(CC)c3ccccc23)nc2ccccc2c1=O	-0.6	0.7	-1.2	23.9*	0.4	-8.6
Cc1ccc(-n2c(=S)[nH]c3c(oc4ccccc43)c2=O)cc1	-2.2	-1.7	1.1	25.3*	5.0	-2.9
C#CCOCCOCCOCCNc1nc(N2CCOCC2)nc(N2CCN(C(=O)[C@H](CCC(=O)O)n3cc(C(N)CO)nn3)CC2)n1 (stereo partly drawn)	nt	-4.4	6.5	18.6	nt	nt
O=C(NC(Cc1ccccc1)C(=O)NC1CC1)OCc1ccccc1 (stereo not drawn)	2.7	-4.2	-0.2	-0.8	nt	nt
O=S(=O)(c1ccc(-c2n[nH]c(=S)o2)cc1)N1CCCC1	-0.8	-130.0	-96.6	21.2*	18.4	-3.2
CN(c1ccccc1)c1cc(=O)[nH]c(=O)[nH]1	-1.5	-4.7	-4.6	27.5*	-1.1	-3.4
CCOC(=O)[C@@]12CN(C(=O)OC(C)(C)C)CC=C1N(Cc1ccc(OC)cc1)C(=O)[C@H]2CC(=O)N1CCN(C(=O)C2CC2)CC1	nt	8.8	4.7	6.0	nt	nt
COC(=O)[C@H]1C[C@@]2(CC=C(C)C)c3ccccc3N(C(=O)OC(C)(C)C)[C@H]2N1C(=O)OC(C)(C)C	nt	2.3	-0.3	2.4	nt	nt
Cc1cccc(NC(=S)NNC(=O)c2csc(C)c2)c1	-1.6	3.1	2.1	26.9*	38.3*	-0.1	535nm interf DR=>122
Cc1ccc(NC(=O)CN2CCCC2)cc1	0.6	4.7	5.3	79.3*	6.1	-4.0
S=C(NCc1ccccc1)NCc1ccc(CNC(=S)NCc2ccccc2)cc1	-0.6	-1.3	1.7	-54.1	nt	nt
CCc1ccc(CC2(O)CC(C)N(C)CC2C)cc1 (stereo not drawn)	1.1	0.0	-0.8	2.2	nt	nt
NCCC(=O)NC[C@H]1O[C@@H](n2cnc3c(N)ncnc32)[C@H](O)[C@@H]1O	0.3	3.0	2.2	5.2	nt	nt
CN(C)S(=O)(=O)c1cccc(NC(=S)N/N=C/c2cc(Br)ccc2O)c1	15.4	i	i	38.6*	28.1*	10.8*
CC(SCC(=O)NC12CC3CC(CC(C3)C1)C2)C(=O)O (stereo not drawn)	-0.3	-0.8	-0.2	24.1*	-2.0	-3.5
O=C(NCc1n[nH]c(=S)n1-c1cccc(C(F)(F)F)c1)c1ccc(S(=O)(=O)N2CCCC2)cc1	0.5	1.7	0.8	10.4	nt	nt
S=C(Nc1ccccc1)N1CCCN1c1ccccc1	0.8	-5.2	1.6	20.3*	4.2	-7.5
O=C(NNC(=S)NCc1ccccc1)c1ccccc1OC(F)F	1.7	-0.7	-2.4	19.9*	30.9*	2.9	535nm interf DR=>122
O=C(C1CCCCN1S(=O)(=O)c1ccccc1)N1CCN(Cc2ccccc2)CC1 (stereo not drawn)	3.0	2.0	0.6	1.2	nt	nt
CCCC[C@H](C(=O)N(C)c1ccccc1)[C@@H](O)c1ccc(C(C)=O)cc1	nt	-0.7	1.6	-6.5	nt	nt
O=C1c2ccccc2CN1CCSC(=S)N1CCOCC1	0.0	-2.2	0.5	20.6*	6.4	-10.2
SMILES	DAGLB inh	PLCb3 inh	PLCg1 inh	HGIII-sPLA2 inh	hGIII sPLA2 conf	535nm interf	others
C=CCn1c(CSc2nnc(-c3ccccc3)n2C)n[nH]c1=S	0.5	-21.9	-9.7	-2.7	nt	nt
COC(=O)C1=NN(c2cccc(C)c2)C2C(=O)N(c3ccccc3OC)C(=O)C12 (stereo not drawn)	0.2	-335.5	-333.8	20.2*	-2.4	-2.1
COC(=O)C1CN(Cc2ccc(F)cc2)CCS(=O)(=O)N1Cc1ccc(C(F)(F)F)cc1 (stereo not drawn)	nt	-1.1	-1.6	2.5	nt	nt
CN1CCN(c2ccc(-c3csc(N4CCC(C(N)=O)CC4)n3)cc2)CC1	nt	-13.2	-12.2	-1.3	nt	nt
NC(=O)C1CC(=O)N(c2ccc(OCc3ccc(Cl)cc3)cc2)C1 (stereo not drawn)	3.6	-0.6	-0.9	19.9*	12.2	-7.9
COc1cc2c(cc1OC)C1(C)N(CC2)C(C(C)=O)=NN1c1ccc(Cl)cc1 (stereo not drawn)	nt	-142.0	-95.8	19.7*	9.3	-4.6
CC(C)c1nccn1S(=O)(=O)c1cccc([N+](=O)[O-])c1	0.5	-2.0	0.5	19.2*	6.1	-1.6
O=C(Nc1ccc([N+](=O)[O-])cn1)c1cccnc1	-1.7	-1.5	1.7	19.5*	4.9	-4.0
Cc1nn(-c2ccccc2)c(NC(=O)C(C)C)c(-c2ccccc2)c1=O	nt	-8.0	1.2	18.4	nt	nt
CC(=O)C1=C(O)C(=O)N(CCC(=O)O)C1c1ccccc1[N+](=O)[O-] (stereo not drawn)	-0.1	-8.8	-11.1	-3.6	nt	nt
Cc1ccc(NC(=S)N/N=C2/CCCCc3ccccc32)cc1	-5.4	-8.7	2.6	23.9*	31.2*	-3.4	535nm interf DR=>122
N#Cc1c(-c2ccccc2)cc(C2CC2)nc1SCC(=O)c1cccs1	-8.7	-1.7	-1.7	-7.5	nt	nt
Cc1cccc(NCC(=O)NNC(=S)Nc2ccccc2)c1	4.2	-0.4	2.0	23.1*	14.7	0.3
O=C(N[C@@H](Cc1ccccc1)C(=O)NCP(=O)(O)OC(Cc1ccccc1)C(=O)O)OCc1ccccc1 (stereo partly drawn)	nt	-0.6	-0.9	5.2	nt	nt
COc1ccc2nc(Nc3nc4cc5c(cc4s3)OCO5)sc2c1	1.6	-59.9	-32.7	23.2*	36.7*	4.8	535nm interf DR=>122
N#C/C(C(N)=O)=c1/ccc2c(c1)N1C3=C(CCCC3)CC3CCCCC31N=2 (stereo not drawn)	nt	0.8	-2.1	26.4*	44.8*	1.1	535nm interf DR=>122
COc1cc2c(cc1OC)CN(C(=O)c1cc(Cl)nc(Cl)c1)CC2	-5.2	-10.6	-7.6	7.3	nt	nt
CC(=O)N1CCN(C(=O)C2CCCN(C(=O)c3ccc4c(c3)NC(=O)CS4)C2)CC1 (stereo not drawn)	nt	2.8	-0.3	-2.7	nt	nt
CC(Sc1nnc(-c2ccco2)n1N)C(=O)NC1CCCCC1C (stereo not drawn)	-5.8	-4.5	0.4	1.3	nt	nt
Cc1cc(=O)n2[nH]c(SCc3ccccc3)nc2n1	-2.1	1.5	1.7	0.5	nt	nt
CCn1c(NC(=S)Nc2ccccc2)nc2ccccc21	2.2	-5.5	-4.1	22.6*	24.4*	3.3
Cc1nn(-c2ccccc2)c(C)c1/C=N/NC(=O)c1[nH][nH]c(=O)c1C	nt	-0.2	0.4	5.6	nt	nt
COc1ccc(NCc2ccc([N+](=O)[O-])s2)c(OC)c1	5.2	-4.7	-0.2	24.8*	13.0	3.2
Cc1ccc([N+](=O)[O-])c(-c2n[nH]c(=S)n2-c2cccc(Cl)c2)c1	3.2	-6.8	3.0	31.4*	22.5*	6.6*
O=C(Nc1ncc2c(n1)CC(c1ccccc1)CC2=O)c1ccco1 (stereo not drawn)	-2.0	-1.0	-0.6	-5.3	nt	nt
